Experiments:
Format in all cases: functional
Plasmodium falciparum [1] = assay: GSK_TCMDC: Inhibition of Plasmodium falciparum 3D7 in whole red blood cells, using parasite LDH activity as an index of growth. Test compounds present at 2uM
Plasmodium falciparum [2] = assay: GSK_TCMDC: Inhibition of Plasmodium falciparum Dd2 in whole red blood cells, using parasite LDH activity as an index of growth. Test compounds present at 2uM
HepG2 = assay: GSK_TCMDC: Percent inhibition of human HepG2 cell line. Test compounds present at 10uM.

| SMILES | Inhibition (Plasmodium falciparum [1]) [%] | Inhibition (Plasmodium falciparum [2]) [%] | Inhibition (HepG2) [%] |
| --- | --- | --- | --- |
| CCc1c[nH]c2c(N3CCCCC3=O)cc(C(=O)N[C@@H](Cc3ccccc3)[C@H](O)CNCc3cccc(OC)c3)cc12.O=CO | 100 | 99 | 8 |
| CCc1cc2c(Sc3nnc(N)s3)ncnc2s1 | 99 | 65 | 0 |
| O=C(/C=C/c1ccc(Cl)cc1)NCCCCCN1CCCN(C(=O)Nc2ccc(Cl)c(C(F)(F)F)c2)CC1 | 95 | 1 | 54 |
| O=C(NC1CC1)c1ccc(N2CCC(Oc3ccc(F)cc3)CC2)nc1 | 89 | 79 | 0 |
| Cc1n[nH]c2cc(Nc3nccc(Nc4ccc(Oc5ccccc5)cc4)n3)ccc12.Cl | 100 | 98 | 8 |
| CCOCc1cnc(C)nc1NCC(=O)c1c(C)[nH]c2cc(C)ccc12.I | 89 | 76 | 8 |
| CCCc1ccc(NC(=O)c2ccc(CN3CCCN(Cc4cccc(O)c4)CC3)cc2)cc1.O=C(O)C(F)(F)F | 100 | 63 | 51 |
| O=C(Cc1ccc(NC(=O)c2ccc(O)c(-c3ccc(Cl)c(Cl)c3)c2)cc1)NCCN1CCOCC1 | 94 | 24 | 10 |
| Cc1cc(N2CCOCC2)nc(Nc2ccc(NC(=O)c3cccc4ccccc34)cc2)n1 | 95 | 11 | 44 |
| Br.N=C1N=C(N)NC2(CCCCC2)N1OCCCOc1cc(Cl)c(Cl)cc1Cl | 94 | 98 | 62 |
| CCN1CCN(c2cc(C)c3cc(NC(=O)c4cccc(OC)c4)ccc3n2)CC1 | 99 | 15 | 5 |

— ChEMBL document CHEMBL1157539, “Thousands of chemical starting points for antimalarial lead identification” (Nature, 2010)
